Source: PubChem BioAssay
D1 antag: Antagonist of Human D 1 Dopamine Receptor: qHTS; D(1A) dopamine receptor (Homo sapiens), P21728; HEK293 TREx D1 cells, calcium flux, dopamine EC80; stronger effect = lower value; activity change, negative = inhibition, % at 10 µM; 360,000 tested, 3.2% active; AID 504652, 2011; in the data active = activity change below about -30%
Target sequence (P21728 whole entry, looked up): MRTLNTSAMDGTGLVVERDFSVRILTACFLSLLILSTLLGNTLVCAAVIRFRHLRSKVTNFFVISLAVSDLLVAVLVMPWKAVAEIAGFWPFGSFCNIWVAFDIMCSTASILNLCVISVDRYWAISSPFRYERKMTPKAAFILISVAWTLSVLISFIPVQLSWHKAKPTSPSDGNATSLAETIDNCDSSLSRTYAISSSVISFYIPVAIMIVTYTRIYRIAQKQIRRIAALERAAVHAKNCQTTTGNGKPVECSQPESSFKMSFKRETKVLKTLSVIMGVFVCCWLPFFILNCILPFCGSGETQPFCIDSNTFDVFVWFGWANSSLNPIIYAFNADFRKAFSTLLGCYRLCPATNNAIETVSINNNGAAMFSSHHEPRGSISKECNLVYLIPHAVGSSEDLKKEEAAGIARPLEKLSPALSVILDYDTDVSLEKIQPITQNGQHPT
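Cells carrying a force-coupled, tetracycline-inducible human D1 receptor report calcium flux. Each well gets a 10 s baseline, compound with 180 s monitoring, then an EC80 dopamine stimulus with a second 180 s kinetic read.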
D3 antag: qHTS of D3 Dopamine Receptor Antagonist: qHTS | D3R cells, DiscoveRx beta-arrestin luminescence, antagonist mode; stronger effect = lower value | AID 652054, 2013 | D(3) dopamine receptor (Homo sapiens), P35462 | max response, negative = inhibition, % | 360,000 tested, 2.5% active; in the data active = max response below about -50%; inconclusive = no clear call, values can overlap the other calls
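Cells expressing the human receptor were seeded at 1500 cells/well, incubated overnight at 37 degrees C in 5% CO2, then exposed to library compounds with dopamine controls for 90 minutes at 37 degrees C before luminescent detection.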
BCR signal inh: qHTS Assay to Find Inhibitors of Chronic Active B-Cell Receptor Signaling. ABC-DLBCL IkBa-CBG/CBR reporter, luminescence ratio, 4 h. AID 493014, 2011. 340,000 tested, 0.05% active. Potency, µM (highest dose often 46.1 µM), actives largely listed as inhibitors; active = well fitted inhibition curve with a large enough effect in the signal ratio, with a control signal flat, not every such curve was filed as active; inconclusive = small, poorly fitted or top-dose-only effect, or effect the other way, or a change in a side signal; the % refers to the signal ratio
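TMD8 human ABC-DLBCL cells with doxycycline-inducible IκBα–green luciferase fusion and unfused red luciferase, in 0.5% FBS medium; compounds up to 46 uM, 4 h at 37C. Green/red luminescence ratio, filter-overlap corrected, fitted to concentration-response curves.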
D3 ag: qHTS of D3 Dopamine Receptor Agonist: qHTS; D(3) dopamine receptor (Homo sapiens), P35462; D3R DiscoveRx beta-arrestin cells, luminescence, 90 min; max activation, %; 410,000 tested, 0.58% active; in the data active = max activation above about 30%
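Agonist mode: compounds and dopamine controls were applied to plated cells for 90 min at 37 degrees C after an overnight attachment at 1500 cells/well. Luminescent read-out followed 30 - 60 minutes at room temperature with DiscoveRx detection reagent.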
D1 ag: Allosteric Agonists of the Human D1 Dopamine Receptor: qHTS; HEK293 T-REx D1 cells, calcium flux, agonist mode; activation, % at 2 µM; 360,000 tested, 1% active; AID 504660, 2011; in the data active = activation above about 30%
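Tetracycline-induced HEK293 TREx D1 cells, force-coupled to calcium signalling, were dye-loaded with a no-wash calcium kit. Compound was pin-added after a 10 s baseline. Fluorescence was read kinetically at 1 cycle/s for 180 s, with calcium rises flagged as agonism.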
D1 potentiator: Potentiators of Human D1 Dopamine Receptor: qHTS; D(1A) dopamine receptor (Homo sapiens), P21728; HEK293 TREx D1 cells, calcium flux, dopamine EC20 potentiation; potentiation, % at 10 µM; 360,000 tested, 0.036% active; in the data active = potentiation above about 30%
Large screens that a line does not name were inactive. Compounds with a hit are over-represented: about 6% of the library has one in this group of screens.

CC(=O)Cn1cnc2c(cnn2-c2ccc(F)cc2)c1=O	none (no result: D1 antag, BCR signal inh, D1 ag, D1 potentiator)
Cn1c(SCc2ccc(Br)cc2)nc2c([nH]c3ccccc32)c1=O	none (no result: D3 antag, BCR signal inh)
COc1ccc(NC(=O)CSC2=Nc3ccccc3C3=NC(CC(=O)NCc4ccc5c(c4)OCO5)C(=O)N23)cc1 (stereo not given)	none (no result: D3 antag)
CCOC(=O)[C@]12CCC=C1N(Cc1ccc(Cl)cc1Cl)C(=O)[C@H](CC(=O)NCc1cccc(C(F)(F)F)c1)C2	none (no result: D1 antag, BCR signal inh, D1 ag, D1 potentiator)
O=C(NCCc1c[nH]c2ccccc12)OCCCCOC(=O)NCCc1c[nH]c2ccccc12	BCR signal inh inconclusive, D3 ag 60
O=c1c2ccccc2[nH]c(=S)n1CCN1CCCC1	none
CCC(=O)N1CCN(c2ccc(NC(=O)c3ccc([N+](=O)[O-])o3)cc2Cl)CC1	D3 antag inconclusive, BCR signal inh inconclusive
COc1cccc(C2CC(=O)Nc3c2ccc(C)c3C)c1OC (stereo not given)	none (no result: D3 antag, BCR signal inh)
CCCCN(C)CCn1c(=S)[nH]c2ccc(N3CCOCC3)cc2c1=O	D3 antag -66
COC(=O)Cn1c(C)c(/C=C/c2cc[n+](C)cc2)c2ccccc21	D1 ag 57
CCOc1ccc(Cl)cc1-c1cc(C(=O)NC2CCCCC2)[nH]n1	none (no result: D1 antag, BCR signal inh, D1 ag, D1 potentiator)
Cc1nc2nc(NC(=O)c3ccc(C(C)(C)C)cc3)[nH]n2c(=O)c1C	none (no result: D3 antag, BCR signal inh)
COC(=O)[C@H](C(C)C)N(Cc1ccccc1)S(=O)(=O)CCN1CCCC1	D3 antag -59 (no result: D1 antag, D1 ag, D1 potentiator)
CN(C)c1nc(Cl)nc(NCCOc2ccccc2)n1	BCR signal inh inconclusive, D1 ag 81
Cc1nn(-c2ccccc2)c(N2CCCC2)c1/C=N/n1cnc2scc(-c3ccccc3)c2c1=O	D3 antag -61
Cc1nn(CC(=O)OCC(=O)c2ccc(OC(F)F)cc2)c(C)c1[N+](=O)[O-]	D1 antag -31
COc1ccc(Cn2c(C(=O)O)c(CNCCc3cc(OC)ccc3OC)c3ccc(C)cc32)cc1	none (no result: D3 antag, BCR signal inh)
Nn1c(CN2CCCCC2)nc2ccccc2c1=O	D3 antag -91
CC(=O)Nc1ccc(NC(=O)COc2ccc3c(c2)CCC3)cc1	D1 antag -35, BCR signal inh inconclusive
COc1ccc(NC(=O)CCCNS(=O)(=O)c2cccs2)cc1	none
Cn1nnnc1SCCCNCc1cccc(OCc2ccccc2F)c1	D1 ag 45.1 (no result: D3 antag, BCR signal inh)
COn1c2c(c3c4no[n+]([O-])c4ccc31)CCCC2	none
CCOc1ccc(CC(=O)N2CCc3cc(OC)c(OC)cc3C2COc2ccc3c(C)cc(=O)oc3c2)cc1 (stereo not given)	none (no result: D3 antag, BCR signal inh)
CCN(CC(=O)Nc1cc(Cl)ccc1C)C(=O)CCS(=O)(=O)c1ccc(Cl)cc1	none
Cc1ccc(C)c(S(=O)(=O)c2cn(Cc3ccccc3)c3cc(N4CCCC4)c(F)cc3c2=O)c1	D1 antag -35 (no result: D3 antag, BCR signal inh)
O=C(CSc1nnnn1-c1cccc2c1CCCC2)N1CCOCC1	D1 ag 70
CCN(CC)CCOC[C@H]1O[C@@H](O)[C@H](OCCN(CC)CC)[C@@H](O)[C@@H]1O	none (no result: D1 antag, D3 antag, BCR signal inh, D1 ag, D1 potentiator)
CCC1CCCCN1S(=O)(=O)c1ccc(NC(=O)c2nc(S(C)(=O)=O)ncc2Cl)cc1 (stereo not given)	D1 antag -34.0, BCR signal inh inconclusive
O=C(/C=C/c1ccccc1Cl)c1ccccc(=O)c1O	D3 antag -77, BCR signal inh inconclusive
COc1ccc(OC)c(CCNC(=O)c2cnn(-c3ccccc3)c2C2CCN(C(=O)OC(C)(C)C)CC2)c1	none (no result: D3 antag, BCR signal inh)
CCCN(Cc1cccs1)C(=O)Nc1ccccc1C	none (no result: D3 antag, BCR signal inh)
c1ccc2c(c1)OCCOCCOCCOCCOCCOc1ccccc1OCCOCCOCCO2	D1 antag -36
CCCCOc1c(Cl)cc(C(=O)N(Cc2ccc(C)o2)C2CCS(=O)(=O)C2)cc1Cl (stereo not given)	none (no result: D3 antag, BCR signal inh)
CCc1ccc(NC(=S)N2CCN(c3cccc(OC)c3)CC2)cc1	D1 antag -31
Brc1ccccc1OCCCN1CCOCC1	D3 antag -51
O=C(CN1CCC(n2nnc3cc(F)ccc32)CC1)NC1CCCCC1	D3 antag -85.5
CC(C)CCN1C(=O)c2ccc(C(=O)Nc3ccc(O)cc3C(=O)O)cc2C1=O	none
CCC(NC(=S)NCc1ccc(F)cc1)c1ccccc1 (stereo not given)	D1 ag 40.2
O=C(NCc1ccccc1Cl)C1(S(=O)(=O)c2ccc(Cl)cc2)CC1	none (no result: D1 potentiator)
COC(=O)[C@H](C)N(Cc1ccc(Cl)c(Cl)c1)S(=O)(=O)CCN1CCCC1	D3 antag -68, BCR signal inh inconclusive (no result: D1 antag, D1 ag, D1 potentiator)
CCN(CC)CCCNC(=O)c1cc2c(-c3cccc(OC)c3)nn(C)c2s1	D3 antag -82, BCR signal inh inconclusive
COc1cccc(C(C)(O)c2nc(-c3ccc(C)c(C)c3)cs2)c1 (stereo not given)	none (no result: D1 antag, BCR signal inh, D1 ag, D1 potentiator)
CCOc1ccccc1CNC(=O)CCCN1C(=O)COc2ccc(C)cc21	none (no result: D3 antag, BCR signal inh)
CSCCCNC(=S)N1CCN(c2ccc(C(C)=O)cc2)CC1	D1 antag -33
CCOC(=O)c1c(NC(=O)COc2ccccc2F)sc2c1CC(C)(C)NC2(C)C	D1 potentiator 36
COc1ccc(OC)c(NC(=O)C2CC(=O)N(CCc3ccccc3)C2)c1 (stereo not given)	none
COc1cc(/C=N/NS(=O)(=O)c2ccc3ccccc3c2)ccc1OCc1ccc(C(=O)O)cc1	D1 antag -30.2, BCR signal inh inconclusive
CC(C)(C)C(=O)NC(=S)NNC(=O)C(c1ccccc1)c1ccccc1	D1 ag 350, D1 potentiator 34
CC1CCN(S(=O)(=O)c2cnc(Cl)c(Br)c2)CC1	D1 ag 56
c1ccc(Nc2nc(N3CCCCC3)nc(N3CCCCC3)n2)cc1	none
Cc1ccccc1CNC(=O)Cn1cc2c(n1)-c1c(oc(C(=O)N3CCCC3)c1C)CC2	none (no result: D3 antag, BCR signal inh)
CCCC(=O)Nc1ccc2c(c1)nc(CN1CCCCC1)n2C	none
COc1ccc(C2/C=C\CN(C(=O)C3CCCC3)[C@H](Cc3ccccc3)C(=O)N2Cc2ccc(F)cc2)cc1 (stereo not given in full)	D1 antag -37, D3 antag -68, BCR signal inh inconclusive
O/N=C(\c1ccc(Cl)cc1)c1cc2ccccc2o1	BCR signal inh inconclusive, D1 ag 32.0
COC(=O)c1ccc(Cl)cc1NC(=O)N1CCC(CN2CCC(C)CC2)CC1	none (no result: D3 antag, BCR signal inh)
COc1ccc(C(=O)NCCn2cc(SCC(=O)Nc3cccc(C)c3)c3ccccc32)cc1	none (no result: D3 antag, BCR signal inh)
c1ccc(NC2=NCCN2CCC2CCCCC2)cc1	D3 antag -63
